Measurements reported in article PMC7862700, “An all-to-all approach to the identification of sequence-specific readers for epigenetic DNA modifications on cytosine”.

Key:
Assay in all cases: DAPPL (digital affinity profiling via proximity ligation, sequencing); 10 mM Tris-HCl pH 7.5, 50 mM NaCl, 1 mM DTT, 4% glycerol, room temperature, 30 min; GST-TFs on glutathione beads, 16-mer random dsDNA library, 0.1% formaldehyde crosslink after washing; high values mean tight binding
FEV = target: T1, FEV (Homo sapiens, UniProt Q99581 1-238); details: protein: recombinant; tags: N-terminal GST; dsDNA, one strand shown
T1 sequence: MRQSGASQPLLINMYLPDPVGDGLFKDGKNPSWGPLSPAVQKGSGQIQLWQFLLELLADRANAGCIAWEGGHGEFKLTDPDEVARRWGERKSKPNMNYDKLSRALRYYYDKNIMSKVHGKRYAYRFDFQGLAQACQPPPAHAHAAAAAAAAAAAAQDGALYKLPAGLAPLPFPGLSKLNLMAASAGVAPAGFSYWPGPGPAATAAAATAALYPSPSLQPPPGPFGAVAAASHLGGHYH
Outline: (§1)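 In yeast, human transcription factors were expressed with a GST fusion, then pulled down on glutathione beads and given DNA barcodes. Pooled with a tag-only sample, they were exposed to 200 nmole of a 16-mer random double-stranded DNA library (Tris/NaCl/DTT/glycerol buffer, room temperature, 30 min), washed, crosslinked with 0.1% formaldehyde, proximity-ligated using BsaI/T4 ligase for 1 h at 37 °C, PCR-amplified and read on an Illumina NextSeq500. Each hexamer's frequency of reads for a factor, divided by the matching frequency for the tag-only sample, gives the binding signal.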

ETV5 = ETV5 (Homo sapiens, UniProt P41161 1-510); details: protein: recombinant; tags: N-terminal GST; dsDNA, one strand shown
Outline: as §1

HSF1 = HSF1 (Homo sapiens, UniProt Q00613 1-529); details: protein: recombinant; tags: N-terminal GST; chain copies: 3; dsDNA, one strand shown
Outline: as §1

SPIC = target: T2, SPIC (Homo sapiens, UniProt Q8N5J4 1-248); details: protein: recombinant; tags: N-terminal GST; dsDNA, one strand shown
T2 sequence: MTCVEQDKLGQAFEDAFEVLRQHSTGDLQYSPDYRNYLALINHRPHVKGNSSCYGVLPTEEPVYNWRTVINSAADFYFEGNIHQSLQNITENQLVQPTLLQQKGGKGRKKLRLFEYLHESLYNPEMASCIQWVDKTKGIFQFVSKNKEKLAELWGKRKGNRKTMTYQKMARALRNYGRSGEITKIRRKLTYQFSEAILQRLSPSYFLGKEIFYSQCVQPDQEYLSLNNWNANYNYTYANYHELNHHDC
Outline: as §1

ELF4 = ELF4 (Homo sapiens, UniProt Q99607 1-663); details: protein: recombinant; tags: N-terminal GST; dsDNA, one strand shown
Outline: as §1

ELK4 = target: T3, ELK4 (Homo sapiens, UniProt P28324-2 1-405); details: protein: recombinant; tags: N-terminal GST; dsDNA, one strand shown
T3 sequence: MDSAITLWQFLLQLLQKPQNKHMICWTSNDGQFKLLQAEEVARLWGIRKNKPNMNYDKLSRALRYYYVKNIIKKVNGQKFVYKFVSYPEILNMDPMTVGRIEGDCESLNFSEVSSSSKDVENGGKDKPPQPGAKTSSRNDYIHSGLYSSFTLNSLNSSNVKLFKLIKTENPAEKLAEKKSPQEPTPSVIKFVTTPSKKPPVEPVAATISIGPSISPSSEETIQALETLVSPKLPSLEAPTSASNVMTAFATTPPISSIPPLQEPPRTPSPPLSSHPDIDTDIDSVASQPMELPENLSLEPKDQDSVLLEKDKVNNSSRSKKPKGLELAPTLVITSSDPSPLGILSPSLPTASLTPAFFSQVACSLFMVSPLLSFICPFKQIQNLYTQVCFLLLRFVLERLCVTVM
Outline: as §1

ETV2 = target: T4, ETV2 (Homo sapiens, UniProt O00321 1-342); details: protein: recombinant; tags: N-terminal GST; dsDNA, one strand shown
T4 sequence: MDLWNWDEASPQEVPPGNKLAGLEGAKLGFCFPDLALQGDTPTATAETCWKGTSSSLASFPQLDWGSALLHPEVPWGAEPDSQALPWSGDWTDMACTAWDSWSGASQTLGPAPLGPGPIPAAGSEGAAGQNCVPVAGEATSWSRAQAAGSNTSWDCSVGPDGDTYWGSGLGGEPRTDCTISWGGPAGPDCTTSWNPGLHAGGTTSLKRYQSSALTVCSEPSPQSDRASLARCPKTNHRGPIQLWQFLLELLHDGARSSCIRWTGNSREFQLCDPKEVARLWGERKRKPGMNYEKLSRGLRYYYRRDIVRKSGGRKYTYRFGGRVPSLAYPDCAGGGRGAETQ
Outline: as §1

ELF3 = target: T5, ELF3 (Homo sapiens, UniProt P78545 1-371); details: protein: recombinant; tags: N-terminal GST; dsDNA, one strand shown
T5 sequence: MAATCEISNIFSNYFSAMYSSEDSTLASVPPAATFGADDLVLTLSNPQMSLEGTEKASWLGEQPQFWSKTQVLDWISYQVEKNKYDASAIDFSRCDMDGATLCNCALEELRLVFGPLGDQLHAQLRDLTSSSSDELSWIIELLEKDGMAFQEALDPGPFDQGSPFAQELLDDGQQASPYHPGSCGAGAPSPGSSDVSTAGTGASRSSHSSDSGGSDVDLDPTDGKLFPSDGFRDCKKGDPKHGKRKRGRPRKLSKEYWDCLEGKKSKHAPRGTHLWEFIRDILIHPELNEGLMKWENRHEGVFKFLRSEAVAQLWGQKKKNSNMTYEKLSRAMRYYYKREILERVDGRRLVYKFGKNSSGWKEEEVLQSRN
Outline: as §1

CRX = CRX (Homo sapiens, UniProt O43186 1-299); details: protein: recombinant; tags: N-terminal GST; dsDNA, one strand shown
Outline: as §1

ETV1 = ETV1 (Homo sapiens, UniProt P50549 1-477); details: protein: recombinant; tags: N-terminal GST; dsDNA, one strand shown
Outline: as §1

ERF = target: T6, ERF (Homo sapiens, UniProt P50548 1-548); details: protein: recombinant; tags: N-terminal GST; dsDNA, one strand shown
T6 sequence: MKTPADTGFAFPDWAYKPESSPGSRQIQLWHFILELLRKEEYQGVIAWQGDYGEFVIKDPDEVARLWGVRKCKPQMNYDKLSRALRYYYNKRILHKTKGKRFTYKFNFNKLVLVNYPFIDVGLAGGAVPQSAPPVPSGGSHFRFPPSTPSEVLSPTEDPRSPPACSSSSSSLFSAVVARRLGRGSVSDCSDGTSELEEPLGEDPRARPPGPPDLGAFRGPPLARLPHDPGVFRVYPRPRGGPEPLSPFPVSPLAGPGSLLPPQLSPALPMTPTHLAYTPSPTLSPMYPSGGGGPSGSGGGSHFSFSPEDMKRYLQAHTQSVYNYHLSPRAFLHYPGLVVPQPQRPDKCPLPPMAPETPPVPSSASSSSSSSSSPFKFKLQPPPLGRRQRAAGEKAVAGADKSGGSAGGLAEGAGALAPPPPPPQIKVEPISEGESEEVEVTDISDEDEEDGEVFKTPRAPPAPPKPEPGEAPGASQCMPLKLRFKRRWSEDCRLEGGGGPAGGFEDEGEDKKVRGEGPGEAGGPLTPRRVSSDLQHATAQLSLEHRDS
Outline: as §1

ETV3L = target: T7, ETV3L (Homo sapiens, UniProt Q6ZN32 1-361); details: protein: recombinant; tags: N-terminal GST; dsDNA, one strand shown
T7 sequence: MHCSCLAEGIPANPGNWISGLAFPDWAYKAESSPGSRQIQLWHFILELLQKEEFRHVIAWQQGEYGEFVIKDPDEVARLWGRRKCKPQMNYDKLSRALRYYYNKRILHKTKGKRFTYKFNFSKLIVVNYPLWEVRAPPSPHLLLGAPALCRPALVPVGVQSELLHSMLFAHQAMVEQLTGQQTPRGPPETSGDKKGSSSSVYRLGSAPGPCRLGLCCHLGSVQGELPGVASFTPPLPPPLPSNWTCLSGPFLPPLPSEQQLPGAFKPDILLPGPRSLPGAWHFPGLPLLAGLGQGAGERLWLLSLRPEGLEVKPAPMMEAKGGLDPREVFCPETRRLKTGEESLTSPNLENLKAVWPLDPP
Outline: as §1

ETS2 = target: T8, ETS2 (Homo sapiens, UniProt P15036 1-469); details: protein: recombinant; tags: N-terminal GST; dsDNA, one strand shown
T8 sequence: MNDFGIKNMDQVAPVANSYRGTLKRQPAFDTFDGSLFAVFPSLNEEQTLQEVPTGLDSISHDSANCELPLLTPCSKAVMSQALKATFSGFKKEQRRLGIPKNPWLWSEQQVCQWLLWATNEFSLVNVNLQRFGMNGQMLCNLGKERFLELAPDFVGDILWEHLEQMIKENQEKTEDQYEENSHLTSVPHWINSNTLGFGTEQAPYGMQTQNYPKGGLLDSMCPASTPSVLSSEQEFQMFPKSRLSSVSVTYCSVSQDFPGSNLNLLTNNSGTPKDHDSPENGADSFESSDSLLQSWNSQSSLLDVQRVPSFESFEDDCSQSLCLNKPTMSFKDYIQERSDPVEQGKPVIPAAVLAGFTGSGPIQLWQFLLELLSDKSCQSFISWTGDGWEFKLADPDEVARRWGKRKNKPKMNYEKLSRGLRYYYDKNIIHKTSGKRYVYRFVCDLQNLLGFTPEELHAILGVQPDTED
Outline: as §1

SPDEF = target: T9, SPDEF (Homo sapiens, UniProt O95238 1-335); details: protein: recombinant; tags: N-terminal GST; dsDNA, one strand shown
T9 sequence: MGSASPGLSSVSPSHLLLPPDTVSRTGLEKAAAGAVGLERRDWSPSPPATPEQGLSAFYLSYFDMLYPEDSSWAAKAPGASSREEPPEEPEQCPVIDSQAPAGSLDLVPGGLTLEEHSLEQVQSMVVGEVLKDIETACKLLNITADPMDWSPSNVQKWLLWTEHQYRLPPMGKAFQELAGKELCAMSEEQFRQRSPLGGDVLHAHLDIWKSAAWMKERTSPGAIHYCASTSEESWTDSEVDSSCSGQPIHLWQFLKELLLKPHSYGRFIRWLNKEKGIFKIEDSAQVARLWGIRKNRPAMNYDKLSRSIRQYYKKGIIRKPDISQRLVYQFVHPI
Outline: as §1

ETV7 = target: T10, ETV7 (Homo sapiens, UniProt Q9Y603 1-341); details: protein: recombinant; tags: N-terminal GST; dsDNA, one strand shown
T10 sequence: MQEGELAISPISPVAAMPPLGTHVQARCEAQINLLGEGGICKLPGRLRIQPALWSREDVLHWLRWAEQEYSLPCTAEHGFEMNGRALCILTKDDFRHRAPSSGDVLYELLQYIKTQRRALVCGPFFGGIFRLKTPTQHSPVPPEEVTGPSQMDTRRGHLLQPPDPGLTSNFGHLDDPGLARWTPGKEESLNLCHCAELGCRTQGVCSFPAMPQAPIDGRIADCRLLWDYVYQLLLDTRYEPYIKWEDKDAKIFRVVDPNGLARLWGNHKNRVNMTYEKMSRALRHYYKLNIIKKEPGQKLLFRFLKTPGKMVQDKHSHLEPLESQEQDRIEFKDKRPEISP
Outline: as §1

ELF5 = target: T11, ELF5 (Homo sapiens, UniProt Q9UKW6-2 1-255); details: protein: recombinant; tags: N-terminal GST; dsDNA, one strand shown
T11 sequence: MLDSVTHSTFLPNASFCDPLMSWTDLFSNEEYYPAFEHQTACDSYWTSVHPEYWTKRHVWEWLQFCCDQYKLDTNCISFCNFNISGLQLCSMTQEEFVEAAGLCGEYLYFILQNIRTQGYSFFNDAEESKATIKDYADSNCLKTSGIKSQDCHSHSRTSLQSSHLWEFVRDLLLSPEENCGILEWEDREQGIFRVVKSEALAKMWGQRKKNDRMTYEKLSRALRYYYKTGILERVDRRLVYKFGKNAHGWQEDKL
Outline: as §1

ETV3 = target: T12, ETV3 (Homo sapiens, UniProt P41162-2 1-143); details: protein: recombinant; tags: N-terminal GST; dsDNA, one strand shown
T12 sequence: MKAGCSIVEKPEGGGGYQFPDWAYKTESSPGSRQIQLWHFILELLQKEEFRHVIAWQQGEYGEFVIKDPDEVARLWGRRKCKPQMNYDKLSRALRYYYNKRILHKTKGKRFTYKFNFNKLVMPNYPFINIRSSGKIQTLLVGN
Outline: as §1

ETV6 = ETV6 (Homo sapiens, UniProt P41212 1-452); details: protein: recombinant; tags: N-terminal GST; dsDNA, one strand shown
Outline: as §1

HSF1, sequence (Q00613 whole entry): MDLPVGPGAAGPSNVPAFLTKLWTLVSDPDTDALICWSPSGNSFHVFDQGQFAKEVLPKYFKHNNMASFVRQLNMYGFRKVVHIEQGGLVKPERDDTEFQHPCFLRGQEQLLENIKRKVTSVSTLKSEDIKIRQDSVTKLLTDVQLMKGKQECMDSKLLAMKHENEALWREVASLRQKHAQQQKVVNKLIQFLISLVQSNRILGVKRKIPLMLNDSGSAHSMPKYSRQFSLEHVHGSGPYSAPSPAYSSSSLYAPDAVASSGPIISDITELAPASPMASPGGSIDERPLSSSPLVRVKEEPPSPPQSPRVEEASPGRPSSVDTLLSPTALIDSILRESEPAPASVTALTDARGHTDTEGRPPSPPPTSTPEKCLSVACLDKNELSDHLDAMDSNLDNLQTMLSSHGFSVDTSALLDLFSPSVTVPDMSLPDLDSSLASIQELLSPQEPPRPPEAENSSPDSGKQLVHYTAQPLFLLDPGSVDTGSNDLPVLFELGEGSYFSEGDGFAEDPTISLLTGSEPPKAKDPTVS
ETV1, sequence (P50549 whole entry): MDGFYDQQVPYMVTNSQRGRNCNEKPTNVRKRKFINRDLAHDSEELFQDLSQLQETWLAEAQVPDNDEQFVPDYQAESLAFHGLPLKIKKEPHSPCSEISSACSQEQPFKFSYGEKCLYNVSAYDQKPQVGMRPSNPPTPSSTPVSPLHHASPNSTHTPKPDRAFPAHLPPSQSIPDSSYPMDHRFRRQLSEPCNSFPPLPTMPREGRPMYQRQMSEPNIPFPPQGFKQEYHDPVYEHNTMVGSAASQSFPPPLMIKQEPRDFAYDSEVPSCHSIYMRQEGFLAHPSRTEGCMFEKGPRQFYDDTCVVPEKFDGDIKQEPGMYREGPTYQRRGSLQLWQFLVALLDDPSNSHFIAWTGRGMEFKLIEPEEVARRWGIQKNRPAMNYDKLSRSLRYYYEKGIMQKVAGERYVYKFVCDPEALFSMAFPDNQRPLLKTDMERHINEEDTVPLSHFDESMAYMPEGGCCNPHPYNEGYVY
ETV6, sequence (P41212 whole entry): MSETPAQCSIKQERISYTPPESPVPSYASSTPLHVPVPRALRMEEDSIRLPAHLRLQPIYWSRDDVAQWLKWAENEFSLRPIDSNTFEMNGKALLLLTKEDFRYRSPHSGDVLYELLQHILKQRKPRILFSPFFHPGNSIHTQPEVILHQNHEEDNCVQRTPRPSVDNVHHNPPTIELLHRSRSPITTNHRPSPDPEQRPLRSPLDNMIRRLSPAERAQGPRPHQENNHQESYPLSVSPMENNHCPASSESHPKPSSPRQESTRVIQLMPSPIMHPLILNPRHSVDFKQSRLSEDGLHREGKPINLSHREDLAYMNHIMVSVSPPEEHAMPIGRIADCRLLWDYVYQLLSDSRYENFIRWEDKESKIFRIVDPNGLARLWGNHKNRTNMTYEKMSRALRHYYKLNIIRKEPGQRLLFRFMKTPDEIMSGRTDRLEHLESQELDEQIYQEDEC
ELF4, sequence (Q99607 whole entry): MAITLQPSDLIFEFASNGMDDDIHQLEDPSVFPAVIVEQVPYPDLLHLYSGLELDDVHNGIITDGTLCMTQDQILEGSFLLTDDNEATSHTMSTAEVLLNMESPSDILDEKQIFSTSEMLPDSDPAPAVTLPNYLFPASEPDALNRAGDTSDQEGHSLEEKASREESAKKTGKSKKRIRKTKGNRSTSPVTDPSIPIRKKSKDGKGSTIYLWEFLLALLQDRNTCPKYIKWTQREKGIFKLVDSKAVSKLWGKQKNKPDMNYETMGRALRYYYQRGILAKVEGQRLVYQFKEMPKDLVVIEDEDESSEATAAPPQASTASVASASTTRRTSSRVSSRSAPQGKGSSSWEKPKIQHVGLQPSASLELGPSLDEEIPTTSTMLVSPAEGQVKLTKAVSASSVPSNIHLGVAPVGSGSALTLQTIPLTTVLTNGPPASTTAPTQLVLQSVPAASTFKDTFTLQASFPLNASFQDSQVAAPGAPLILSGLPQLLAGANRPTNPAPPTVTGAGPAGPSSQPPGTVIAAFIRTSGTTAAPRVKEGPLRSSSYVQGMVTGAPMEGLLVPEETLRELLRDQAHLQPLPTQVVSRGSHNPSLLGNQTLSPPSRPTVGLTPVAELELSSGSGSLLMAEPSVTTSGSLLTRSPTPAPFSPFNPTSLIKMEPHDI
ETV5, sequence (P41161 whole entry): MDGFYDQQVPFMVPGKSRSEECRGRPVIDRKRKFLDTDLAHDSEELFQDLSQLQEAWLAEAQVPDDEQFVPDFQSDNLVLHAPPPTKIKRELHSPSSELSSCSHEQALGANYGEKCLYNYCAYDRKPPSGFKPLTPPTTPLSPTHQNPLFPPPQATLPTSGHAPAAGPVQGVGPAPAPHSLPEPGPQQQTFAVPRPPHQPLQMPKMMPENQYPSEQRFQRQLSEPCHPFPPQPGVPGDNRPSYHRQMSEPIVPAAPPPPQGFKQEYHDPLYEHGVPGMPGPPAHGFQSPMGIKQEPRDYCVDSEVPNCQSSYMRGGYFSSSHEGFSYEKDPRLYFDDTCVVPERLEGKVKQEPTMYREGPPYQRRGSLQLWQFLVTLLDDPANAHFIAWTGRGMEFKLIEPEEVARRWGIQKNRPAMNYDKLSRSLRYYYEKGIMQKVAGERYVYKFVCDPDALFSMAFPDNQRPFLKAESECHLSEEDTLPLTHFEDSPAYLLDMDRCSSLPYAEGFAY
CRX, sequence (O43186 whole entry): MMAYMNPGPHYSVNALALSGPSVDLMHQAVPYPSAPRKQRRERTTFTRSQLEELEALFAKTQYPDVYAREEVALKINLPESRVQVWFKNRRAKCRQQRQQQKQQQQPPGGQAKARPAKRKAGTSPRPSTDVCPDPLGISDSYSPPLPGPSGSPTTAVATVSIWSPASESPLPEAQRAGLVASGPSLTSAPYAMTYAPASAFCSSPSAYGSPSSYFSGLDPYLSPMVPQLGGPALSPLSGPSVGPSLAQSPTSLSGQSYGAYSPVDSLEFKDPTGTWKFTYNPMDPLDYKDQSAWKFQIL

ATGATG
binding signal (FEV): 1.27 fold enrichment (6-mer frequency, TF over GST control) | binding signal (ETV5): 1.33 fold enrichment (6-mer frequency, TF over GST control) | binding signal (HSF1): 1.24 fold enrichment (6-mer frequency, TF over GST control) | binding signal (SPIC): 1.35 fold enrichment (6-mer frequency, TF over GST control) | binding signal (ELF4): 1.37 fold enrichment (6-mer frequency, TF over GST control) | binding signal (ELK4): 1.38 fold enrichment (6-mer frequency, TF over GST control) | binding signal (ETV2): 1.47 fold enrichment (6-mer frequency, TF over GST control) | binding signal (ELF3): 1.38 fold enrichment (6-mer frequency, TF over GST control) | binding signal (CRX): 1.21 fold enrichment (6-mer frequency, TF over GST control) | binding signal (ETV1): 1.24 fold enrichment (6-mer frequency, TF over GST control) | binding signal (ERF): 1.27 fold enrichment (6-mer frequency, TF over GST control) | binding signal (ETV3L): 1.41 fold enrichment (6-mer frequency, TF over GST control) | binding signal (ETS2): 1.27 fold enrichment (6-mer frequency, TF over GST control) | binding signal (SPDEF): 1.22 fold enrichment (6-mer frequency, TF over GST control) | binding signal (ETV7): 1.43 fold enrichment (6-mer frequency, TF over GST control) | binding signal (ELF5): 1.25 fold enrichment (6-mer frequency, TF over GST control) | binding signal (ETV3): 1.43 fold enrichment (6-mer frequency, TF over GST control) | binding signal (ETV6): 1.38 fold enrichment (6-mer frequency, TF over GST control)
